The supplement of paper PMC11417369
Whole data set: some 25,000 sequences, median “ln(normalized median fluorescence intensity)” near 6.7, cut for the highest 2% near 10. Only a selection was taken, and the highest values are over-represented in it overall.

tested on: PfHDP1 homeodomain (GST-tagged); experiment: gcPBM binding intensity (ln(normalized median fluorescence intensity)); higher = stronger DNA binding
Summary of the method: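 Probes on an Agilent 4 × 180k array were primer-extended, double-stranded and 36 bp long, taken from intergenic genomic regions, with negative controls added. GST-tagged P. falciparum DNA-binding domains from E. coli, about 25 μg on average, were applied to the array for 1 h in 1× PBS containing 1% milk, 0.2 mg/ml BSA, 0.5% salmon testes DNA and 0.03% Triton X-100. Binding intensity, obtained after Alexa488 anti-GST antibody detection and a 488 nm scan, is the highest Masliner-normalised natural-log median intensity across replicate spots of either probe orientation.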

Sequence	gcPBM binding intensity (ln)
ATGTGCACATATAAAAGTACACGCACATATATATAT [XGTACX_site1238]	11
TTTTAAATAATACATACATGCATATATACACATATA [TGCATGCA_site8]	6.58
TATATATTGATATGCACACCTATGTATTGATGTATA [CACACA_site1073]	10
TTTTTTTTTTTTTTTGCACACATTTTAATTATTTTT [CACACA_site341]	9.27
ATTGTATATGTATATGCACACAATATATGTACTTAT [CACACA_site2611]	9.66
TATATATATATATATATTAATAATTAATATAAAAGA [XGTACX_negctrl_site32]	9
TTTATATATATTTATACACACAAACATAATACTACT [CACACA_site5161]	6.86
TTATATTATATATATGTGCACATTTTTAAACTTGGA	10.7
AATTATGGGGAAAAGACACACATATATATATATATA [CACACA_site2589]	9.35
TTCTTGTTCCTGAAAGTGCATATAACAAAAATAACA [GTGCAC_site9635]	8.06
CCTAGAAAAAAGAACTGTACATATATATATAAATAT [XGTACX_site1680]	6.65
ATAAAAATATTGTCTAGTACATATTTATAATAAAAA [XGTACX_site7523]	6.54
ATAAAGATATGACACACACACATATTATAGATATAT [CACACA_site7434]	6.69
TTATTAAATAAAATCATGCACACAATATATATTTTA [CACACA_site2496]	8.65
ATGCAAATAATATAAAGTACACAACATCGCCCAAAG [XGTACX_site1825]	7
TATCCTTATATTTGCACACACACACCCTAAAATGAA [CACACA_site1029]	10.6
TTATTTTCTTTCTATGCACACGCACGTATTTGCCCA [CACACA_site9104]	9.79
TTTGTTAATTATAAATGTACATATTATATATATATA [XGTACX_site8870]	8.42
TTTAAGAATTAACGGGGTACAATTCTTAAATATATA [XGTACX_site669]	6.33
TATTGTCTTGTATATGCATGTAGACCAAATATGTAA [TGCATGCA_site9]	6.42
TGTATGTTTGGGTGCACACATAAATATTATATATAG [CACACA_site3397]	10.2
TGTATGTATAATTGAGTGCACAGAAAAAAAAAAGAA	10.6
TTATTTTTTTTATATATATGTATAAATATATATATA [XGTACX_negctrl_site441]	7.84
AATATATTTATGCTCATGCACTTTTTTTTTTTTTTT [GTGCAC_site9654]	10
ATAATATTTAGGTGTGCACACAAACATACATATATA [CACACA_site9120]	10.9
